In ChEMBL document CHEMBL1961873, “Compounds: GSK PKIS; Assays: Nanosyn kinase panel” (2012):

Columns and labels:
[1] = target: Sphingosine kinase 1 (Homo sapiens) (UniProt Q9NYA1); details: at 1 µM;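 note: mean SPHK1 inhibition value reported from the GSK PKIS kinase panel screen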
[2] = target: T1, Sphingosine kinase 2 (Homo sapiens) (UniProt Q9NRA0); details: at 0.1 µM
T1 sequence (whole entry): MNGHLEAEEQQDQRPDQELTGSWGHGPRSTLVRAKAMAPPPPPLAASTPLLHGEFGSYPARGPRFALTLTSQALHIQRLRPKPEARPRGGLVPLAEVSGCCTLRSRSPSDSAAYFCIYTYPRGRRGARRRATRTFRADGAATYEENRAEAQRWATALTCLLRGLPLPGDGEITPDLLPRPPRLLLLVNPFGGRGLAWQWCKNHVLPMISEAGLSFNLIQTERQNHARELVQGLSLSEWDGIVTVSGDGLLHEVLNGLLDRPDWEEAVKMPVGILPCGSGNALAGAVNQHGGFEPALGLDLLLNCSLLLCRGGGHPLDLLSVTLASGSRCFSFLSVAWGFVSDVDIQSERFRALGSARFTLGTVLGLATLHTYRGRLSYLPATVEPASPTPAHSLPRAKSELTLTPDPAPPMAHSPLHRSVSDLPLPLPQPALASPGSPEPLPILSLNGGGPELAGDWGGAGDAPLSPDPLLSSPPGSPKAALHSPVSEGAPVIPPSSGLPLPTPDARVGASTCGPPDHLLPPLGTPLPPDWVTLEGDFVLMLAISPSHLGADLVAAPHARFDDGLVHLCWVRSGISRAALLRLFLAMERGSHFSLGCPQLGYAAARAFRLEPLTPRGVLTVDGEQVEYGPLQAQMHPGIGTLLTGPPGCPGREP

[3] = target: T1, Sphingosine kinase 2 (Homo sapiens); details: at 1 µM
[4] = target: Casein kinase II subunit alpha (Homo sapiens) (UniProt P68400); details: at 0.1 µM
[5] = target: Casein kinase II subunit alpha (Homo sapiens) (UniProt P68400); details: at 1 µM
[6] = target: T2, Inhibitor of nuclear factor kappa-B kinase subunit alpha (Homo sapiens) (UniProt O15111); details: at 0.1 µM
T2 sequence (whole entry): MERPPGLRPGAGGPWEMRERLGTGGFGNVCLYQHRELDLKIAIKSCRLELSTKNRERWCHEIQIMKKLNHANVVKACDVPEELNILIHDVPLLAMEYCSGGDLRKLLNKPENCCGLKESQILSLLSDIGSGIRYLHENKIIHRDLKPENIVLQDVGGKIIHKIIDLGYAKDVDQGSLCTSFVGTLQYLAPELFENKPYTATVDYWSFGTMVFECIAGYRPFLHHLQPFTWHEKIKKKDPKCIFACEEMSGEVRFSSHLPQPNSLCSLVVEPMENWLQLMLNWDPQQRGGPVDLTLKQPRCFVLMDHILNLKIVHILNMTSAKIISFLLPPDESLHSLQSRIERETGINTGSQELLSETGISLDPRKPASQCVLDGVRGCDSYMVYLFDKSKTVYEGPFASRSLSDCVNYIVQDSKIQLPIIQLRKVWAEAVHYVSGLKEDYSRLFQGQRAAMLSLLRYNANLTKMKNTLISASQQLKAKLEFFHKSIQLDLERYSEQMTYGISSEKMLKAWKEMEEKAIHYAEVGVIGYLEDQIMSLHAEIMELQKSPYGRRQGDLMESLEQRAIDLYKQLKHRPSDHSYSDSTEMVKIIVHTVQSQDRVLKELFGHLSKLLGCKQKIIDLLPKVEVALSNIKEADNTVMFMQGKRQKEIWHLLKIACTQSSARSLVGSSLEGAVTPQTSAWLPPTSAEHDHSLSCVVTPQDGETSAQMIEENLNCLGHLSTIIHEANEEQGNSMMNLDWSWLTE

[7] = target: T2, Inhibitor of nuclear factor kappa-B kinase subunit alpha (Homo sapiens); details: at 1 µM
[8] = target: T3, Inhibitor of nuclear factor kappa-B kinase subunit beta (Homo sapiens) (UniProt O14920); details: at 0.1 µM
T3 sequence (whole entry): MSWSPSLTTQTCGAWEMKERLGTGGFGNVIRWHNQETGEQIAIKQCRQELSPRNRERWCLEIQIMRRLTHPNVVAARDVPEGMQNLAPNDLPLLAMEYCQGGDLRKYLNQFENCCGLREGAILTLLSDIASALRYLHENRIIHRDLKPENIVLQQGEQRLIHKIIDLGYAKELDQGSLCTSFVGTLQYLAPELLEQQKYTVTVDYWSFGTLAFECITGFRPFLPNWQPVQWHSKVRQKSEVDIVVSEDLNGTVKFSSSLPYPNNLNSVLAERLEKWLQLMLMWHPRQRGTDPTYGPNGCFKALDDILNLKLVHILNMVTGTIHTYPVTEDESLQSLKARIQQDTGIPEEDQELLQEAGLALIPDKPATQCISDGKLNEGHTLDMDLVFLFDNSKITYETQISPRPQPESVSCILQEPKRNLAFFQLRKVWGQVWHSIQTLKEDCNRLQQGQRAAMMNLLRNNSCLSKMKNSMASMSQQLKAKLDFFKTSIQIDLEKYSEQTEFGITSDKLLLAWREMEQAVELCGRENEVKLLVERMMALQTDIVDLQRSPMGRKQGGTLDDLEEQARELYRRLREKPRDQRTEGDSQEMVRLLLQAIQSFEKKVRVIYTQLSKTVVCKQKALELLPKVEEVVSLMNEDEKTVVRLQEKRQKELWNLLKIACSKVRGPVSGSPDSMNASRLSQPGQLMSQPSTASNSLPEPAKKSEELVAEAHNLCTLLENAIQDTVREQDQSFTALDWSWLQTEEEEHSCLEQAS

[9] = target: T3, Inhibitor of nuclear factor kappa-B kinase subunit beta (Homo sapiens); details: at 1 µM
[10] = target: T4, Inhibitor of nuclear factor kappa-B kinase subunit epsilon (Homo sapiens) (UniProt Q14164); details: at 0.1 µM
T4 sequence (whole entry): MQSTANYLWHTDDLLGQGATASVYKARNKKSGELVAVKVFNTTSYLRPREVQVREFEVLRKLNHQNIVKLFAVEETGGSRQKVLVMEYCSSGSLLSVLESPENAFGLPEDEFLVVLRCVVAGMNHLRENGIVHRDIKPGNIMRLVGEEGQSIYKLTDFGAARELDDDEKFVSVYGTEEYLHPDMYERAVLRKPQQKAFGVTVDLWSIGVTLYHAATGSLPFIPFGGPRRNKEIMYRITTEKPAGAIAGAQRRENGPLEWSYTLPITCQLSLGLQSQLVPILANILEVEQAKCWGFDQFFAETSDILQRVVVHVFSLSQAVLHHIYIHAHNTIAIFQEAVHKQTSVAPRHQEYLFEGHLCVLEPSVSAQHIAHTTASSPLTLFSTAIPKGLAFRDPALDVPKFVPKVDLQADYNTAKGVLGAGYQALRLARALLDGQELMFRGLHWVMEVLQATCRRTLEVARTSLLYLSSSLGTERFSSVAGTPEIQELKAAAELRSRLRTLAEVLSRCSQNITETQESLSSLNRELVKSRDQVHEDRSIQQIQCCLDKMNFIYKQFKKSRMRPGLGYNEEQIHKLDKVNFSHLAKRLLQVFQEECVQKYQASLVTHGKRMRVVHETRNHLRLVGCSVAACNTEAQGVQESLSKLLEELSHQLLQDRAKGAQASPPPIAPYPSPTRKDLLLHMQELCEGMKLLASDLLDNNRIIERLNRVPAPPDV

[11] = target: T4, Inhibitor of nuclear factor kappa-B kinase subunit epsilon (Homo sapiens); details: at 1 µM
[12] = target: T5, Serine/threonine-protein kinase Nek1 (Homo sapiens) (UniProt Q96PY6); details: at 0.1 µM
T5 sequence (whole entry): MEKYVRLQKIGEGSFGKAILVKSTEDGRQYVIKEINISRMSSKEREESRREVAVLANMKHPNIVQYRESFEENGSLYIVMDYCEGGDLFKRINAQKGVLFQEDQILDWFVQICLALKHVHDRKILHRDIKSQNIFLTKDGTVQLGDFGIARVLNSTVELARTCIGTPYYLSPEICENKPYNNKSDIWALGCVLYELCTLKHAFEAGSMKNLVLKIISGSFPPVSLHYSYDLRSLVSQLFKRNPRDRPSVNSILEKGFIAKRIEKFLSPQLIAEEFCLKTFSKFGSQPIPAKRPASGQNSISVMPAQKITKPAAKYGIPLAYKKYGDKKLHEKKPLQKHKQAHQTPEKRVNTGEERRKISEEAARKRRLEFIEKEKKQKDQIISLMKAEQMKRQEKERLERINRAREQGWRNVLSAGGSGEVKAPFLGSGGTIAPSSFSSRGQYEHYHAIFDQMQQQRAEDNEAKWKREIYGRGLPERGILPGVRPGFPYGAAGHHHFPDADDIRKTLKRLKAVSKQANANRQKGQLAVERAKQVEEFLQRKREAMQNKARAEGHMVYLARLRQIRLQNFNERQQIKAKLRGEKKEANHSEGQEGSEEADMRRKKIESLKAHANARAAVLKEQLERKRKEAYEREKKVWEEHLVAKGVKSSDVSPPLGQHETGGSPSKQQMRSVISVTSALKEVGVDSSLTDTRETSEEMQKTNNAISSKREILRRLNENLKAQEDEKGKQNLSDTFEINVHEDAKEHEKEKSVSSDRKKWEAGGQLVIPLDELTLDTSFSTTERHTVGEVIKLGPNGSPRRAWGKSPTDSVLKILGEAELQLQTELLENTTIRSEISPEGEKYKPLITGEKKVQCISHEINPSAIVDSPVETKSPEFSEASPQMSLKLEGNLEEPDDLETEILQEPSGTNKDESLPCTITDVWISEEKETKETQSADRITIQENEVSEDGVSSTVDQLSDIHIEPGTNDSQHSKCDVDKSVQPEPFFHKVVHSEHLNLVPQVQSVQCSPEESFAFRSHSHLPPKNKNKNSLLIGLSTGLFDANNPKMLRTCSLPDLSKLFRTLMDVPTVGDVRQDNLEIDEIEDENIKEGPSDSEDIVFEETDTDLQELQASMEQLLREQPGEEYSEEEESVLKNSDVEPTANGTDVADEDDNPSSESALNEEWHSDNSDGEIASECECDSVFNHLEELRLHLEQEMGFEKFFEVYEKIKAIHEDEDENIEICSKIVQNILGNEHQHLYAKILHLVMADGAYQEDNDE

[13] = target: T5, Serine/threonine-protein kinase Nek1 (Homo sapiens); details: at 1 µM
[14] = target: T6, Serine/threonine-protein kinase Nek2 (Homo sapiens) (UniProt P51955); details: at 0.1 µM
T6 sequence (whole entry): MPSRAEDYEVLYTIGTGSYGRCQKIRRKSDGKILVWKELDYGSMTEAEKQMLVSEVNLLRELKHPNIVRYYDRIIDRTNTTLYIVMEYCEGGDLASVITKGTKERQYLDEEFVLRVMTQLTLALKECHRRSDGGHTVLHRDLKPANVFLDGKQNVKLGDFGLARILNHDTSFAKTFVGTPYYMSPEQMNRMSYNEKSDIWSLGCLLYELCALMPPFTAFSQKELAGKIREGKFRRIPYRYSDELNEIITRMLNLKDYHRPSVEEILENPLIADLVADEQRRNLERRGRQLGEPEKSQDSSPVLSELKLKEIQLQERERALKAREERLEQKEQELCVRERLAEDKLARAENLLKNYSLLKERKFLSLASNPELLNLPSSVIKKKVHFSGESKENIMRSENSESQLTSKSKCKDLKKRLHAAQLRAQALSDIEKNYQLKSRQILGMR

[15] = target: T6, Serine/threonine-protein kinase Nek2 (Homo sapiens); details: at 1 µM
[16] = target: Serine/threonine-protein kinase Nek6 (Homo sapiens) (UniProt Q9HC98); details: at 0.1 µM
[17] = target: Serine/threonine-protein kinase Nek6 (Homo sapiens) (UniProt Q9HC98); details: at 1 µM
[18] = target: Serine/threonine-protein kinase Nek7 (Homo sapiens) (UniProt Q8TDX7); details: at 0.1 µM
[19] = target: Serine/threonine-protein kinase Nek7 (Homo sapiens) (UniProt Q8TDX7); details: at 1 µM
[20] = target: T7, Serine/threonine-protein kinase Nek9 (Homo sapiens) (UniProt Q8TD19); details: at 0.1 µM;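 note: reported value is the mean percent inhibition of NEK9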
T7 sequence (whole entry): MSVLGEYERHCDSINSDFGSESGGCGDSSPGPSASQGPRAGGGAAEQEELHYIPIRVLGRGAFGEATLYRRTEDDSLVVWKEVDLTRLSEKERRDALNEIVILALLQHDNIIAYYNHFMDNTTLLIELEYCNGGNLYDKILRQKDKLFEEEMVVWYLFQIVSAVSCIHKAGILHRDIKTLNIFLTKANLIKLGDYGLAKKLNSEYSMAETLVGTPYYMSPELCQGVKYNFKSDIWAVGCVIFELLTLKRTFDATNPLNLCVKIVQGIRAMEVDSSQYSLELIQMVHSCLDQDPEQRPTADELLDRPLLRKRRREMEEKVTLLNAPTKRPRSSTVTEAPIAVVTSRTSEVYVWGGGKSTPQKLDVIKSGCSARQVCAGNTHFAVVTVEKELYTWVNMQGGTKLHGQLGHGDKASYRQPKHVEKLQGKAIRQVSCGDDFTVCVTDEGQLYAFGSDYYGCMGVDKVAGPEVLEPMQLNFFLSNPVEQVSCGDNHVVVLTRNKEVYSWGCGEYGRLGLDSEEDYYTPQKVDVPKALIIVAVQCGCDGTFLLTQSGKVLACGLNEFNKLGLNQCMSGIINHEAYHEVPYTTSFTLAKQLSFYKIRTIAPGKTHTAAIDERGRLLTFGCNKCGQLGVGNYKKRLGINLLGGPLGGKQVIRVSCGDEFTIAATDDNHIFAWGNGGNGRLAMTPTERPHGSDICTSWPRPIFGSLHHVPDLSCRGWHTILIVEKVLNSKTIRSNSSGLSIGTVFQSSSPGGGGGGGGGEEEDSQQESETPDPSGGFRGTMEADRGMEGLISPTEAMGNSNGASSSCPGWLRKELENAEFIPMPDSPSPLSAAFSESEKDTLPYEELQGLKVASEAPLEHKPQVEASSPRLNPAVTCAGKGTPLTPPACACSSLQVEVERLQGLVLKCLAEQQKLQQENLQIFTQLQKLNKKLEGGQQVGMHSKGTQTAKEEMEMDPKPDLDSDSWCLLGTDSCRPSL

Chain of Serine/threonine-protein kinase Nek6 (Homo sapiens) (Q9HC98 whole entry): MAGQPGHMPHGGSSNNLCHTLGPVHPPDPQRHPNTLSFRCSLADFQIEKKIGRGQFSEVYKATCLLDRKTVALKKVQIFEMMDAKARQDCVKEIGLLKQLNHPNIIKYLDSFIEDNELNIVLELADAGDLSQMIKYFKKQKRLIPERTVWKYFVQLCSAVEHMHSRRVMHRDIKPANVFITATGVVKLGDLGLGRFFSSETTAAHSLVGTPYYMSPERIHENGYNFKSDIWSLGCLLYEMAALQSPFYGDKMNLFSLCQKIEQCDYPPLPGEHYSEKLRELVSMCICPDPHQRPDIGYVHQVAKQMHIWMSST
Chain of Serine/threonine-protein kinase Nek7 (Homo sapiens) (Q8TDX7 whole entry, looked up): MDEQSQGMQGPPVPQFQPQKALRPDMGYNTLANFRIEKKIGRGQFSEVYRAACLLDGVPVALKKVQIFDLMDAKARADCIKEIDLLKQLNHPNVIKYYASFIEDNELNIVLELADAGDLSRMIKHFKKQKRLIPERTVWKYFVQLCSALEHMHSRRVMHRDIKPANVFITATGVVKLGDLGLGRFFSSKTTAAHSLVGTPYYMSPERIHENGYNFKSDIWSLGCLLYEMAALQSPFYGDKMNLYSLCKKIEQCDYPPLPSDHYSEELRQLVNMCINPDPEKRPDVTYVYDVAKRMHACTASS
Chain of Casein kinase II subunit alpha (Homo sapiens) (P68400 whole entry, looked up): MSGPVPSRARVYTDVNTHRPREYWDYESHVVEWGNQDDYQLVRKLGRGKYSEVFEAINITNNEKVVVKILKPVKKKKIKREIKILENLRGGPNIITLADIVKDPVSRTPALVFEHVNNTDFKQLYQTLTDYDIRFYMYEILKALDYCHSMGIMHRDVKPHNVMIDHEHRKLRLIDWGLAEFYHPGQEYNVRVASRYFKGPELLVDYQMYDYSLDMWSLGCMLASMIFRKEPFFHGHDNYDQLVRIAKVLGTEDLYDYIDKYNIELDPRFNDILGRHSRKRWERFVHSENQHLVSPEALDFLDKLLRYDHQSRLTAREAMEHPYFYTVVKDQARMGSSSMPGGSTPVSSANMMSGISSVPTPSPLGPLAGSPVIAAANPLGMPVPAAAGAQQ
Chain of Sphingosine kinase 1 (Homo sapiens) (Q9NYA1 whole entry): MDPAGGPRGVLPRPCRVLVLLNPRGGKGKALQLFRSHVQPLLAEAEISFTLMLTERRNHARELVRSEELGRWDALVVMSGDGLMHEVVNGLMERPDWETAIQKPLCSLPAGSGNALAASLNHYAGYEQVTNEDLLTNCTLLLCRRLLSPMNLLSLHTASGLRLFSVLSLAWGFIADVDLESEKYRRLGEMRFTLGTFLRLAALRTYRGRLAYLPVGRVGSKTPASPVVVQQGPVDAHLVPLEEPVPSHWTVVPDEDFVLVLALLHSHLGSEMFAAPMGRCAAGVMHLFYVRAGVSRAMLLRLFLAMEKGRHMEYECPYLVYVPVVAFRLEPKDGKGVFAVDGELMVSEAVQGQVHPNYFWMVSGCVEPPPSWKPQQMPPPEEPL

## NS(=O)(=O)c1ccc(N/N=C2\C(=O)Nc3ccc(C(=O)NCCCn4ccnc4)cc32)cc1
[1]
  inhibition: -2.65%
[2]
  inhibition: 0.75%
[3]
  inhibition: -2.51%
[4]
  inhibition: 6.89%
[5]
  inhibition: 21%
[6]
  inhibition: 2.62%
[7]
  inhibition: 0.02%
[8]
  inhibition: 12.3%
[9]
  inhibition: 14.7%
[10]
  inhibition: 10.8%
[11]
  inhibition: 26.6%
[12]
  inhibition: 2.1%
[13]
  inhibition: 4.83%
[14]
  inhibition: 4.5%
[15]
  inhibition: 5.08%
[16]
  inhibition: 2.7%
[17]
  inhibition: 3.62%
[18]
  inhibition: 6.31%
[19]
  inhibition: 5.01%
[20]
  inhibition: 9.43%
